Results reported in PubChem BioAssay (Tox21).
Records with an inconclusive call do not appear. Activity calls are given as the source filed them. The call rests on the fitted dose curve; in most records, active means well fitted curve in the direction sought with a large enough effect in the repeat runs; inconclusive means weak or mixed curves; inactive means no such curve, though single readings can be large; an effect the other way counts as inactive or inconclusive.

Legend:
[1] = qHTS RealTime-Glo MT Cell Viability Assay in HEK293 cells - 0 hour (AID 1224880); details: RealTime-Glo luminescence; series mostly up to 76.8 µM; further: top concentration of the series differs between compounds; nearly all actives have a fitted effect of over 45% in size
Outline: (§1)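 Viable HEK293 cells reduce a cell-permeant prosubstrate; the product diffuses out and is consumed by NanoLuc in the medium to give light. Compounds went in after a 5 h incubation and plates were read over the treatment course.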

[2] = A CellTox Green Cytotoxicity Assay to monitor cytotoxicity in HEK293 cells - 32 hour (AID 1224881); details: CellTox Green fluorescence; series mostly up to 76.8 µM; further: nearly all actives have a fitted effect of over 40% in size
Outline: (§2)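 Fluorescence intensity, read at 0, 8, 16, 24, 32 and 40 h of compound treatment, reflected dye binding to DNA of dead HEK293 cells; compounds (23 nL, DMSO) were added 5 h after plating cells with reagent.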

[3] = A CellTox Green Cytotoxicity Assay to monitor cytotoxicity in HepG2 cells - 32 hour (AID 1224883); details: CellTox Green fluorescence; series mostly up to 76.8 µM; further: nearly all actives have a fitted effect of over 50% in size
Outline: (§3)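 Using 1536-well format, dye-containing HepG2 suspension was seeded, allowed 5 h at 37 C/5% CO2, dosed by pintool with compounds, positive and negative controls, and imaged for fluorescence across 40 h.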

[4] = A CellTox Green Cytotoxicity Assay to monitor cytotoxicity in HEK293 cells - 8 hour (AID 1224884); details: CellTox Green fluorescence; series mostly up to 76.8 µM; further: nearly all actives have a fitted effect of over 35% in size
Outline: as §2

[5] = qHTS RealTime-Glo MT Cell Viability Assay in HepG2 cells - 16 hour (AID 1224885); details: RealTime-Glo luminescence; series mostly up to 76.8 µM; further: nearly all actives have a fitted effect of over 50% in size
Outline: (§4)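 Luminescence read-out: viable HepG2 cells reduce a prosubstrate to a NanoLuc substrate, giving a signal proportional to live cell number. Reads taken at 0, 8, 16, 24, 32 and 40 h of compound exposure at 37 C.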

[6] = qHTS RealTime-Glo MT Cell Viability Assay in HEK293 cells - 24 hour (AID 1224886); details: RealTime-Glo luminescence; series mostly up to 76.8 µM; further: top concentration of the series differs between compounds; nearly all actives have a fitted effect of over 50% in size
Outline: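 Nonlytic real-time viability readout: viable cells convert prosubstrate to NanoLuc substrate, giving luminescence proportional to live cell number. HEK293, 600 cells/well, compound added after 5 h, continuous culture at 37 C.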

[7] = qHTS RealTime-Glo MT Cell Viability Assay in HEK293 cells - 8 hour (AID 1224887); details: RealTime-Glo luminescence; series mostly up to 76.8 µM; further: top concentration of the series differs between compounds; nearly all actives have a fitted effect of over 50% in size
Outline: as §1

[8] = A CellTox Green Cytotoxicity Assay to monitor cytotoxicity in HEK293 cells - 16 hour (AID 1224888); details: CellTox Green fluorescence; series mostly up to 76.8 µM; further: nearly all actives have a fitted effect of over 35% in size
Outline: as §2

[9] = qHTS RealTime-Glo MT Cell Viability Assay in HepG2 cells - 0 hour (AID 1224889); details: RealTime-Glo luminescence; series mostly up to 76.8 µM; further: nearly all actives have a fitted effect of over 50% in size
Outline: as §4

[10] = A CellTox Green Cytotoxicity Assay to monitor cytotoxicity in HepG2 cells - 0 hour (AID 1224882); details: CellTox Green fluorescence; series mostly up to 76.8 µM; further: nearly all actives have a fitted effect of over 35% in size
Outline: as §3

Measured: Potency

NC(=O)CCCCC1CCSS1 (stereo not given)
not listed: [9] | [10]
inactive: all other assays above

Cc1ccccc1Br
not listed: [5] | [10]
inactive: all other assays above

CCCCOCC(C)OCC(C)O (stereo not given)
not listed: [5] | [9] | [10]
inactive: all other assays above

C=C(C)C(=O)OCCC(C)OC(=O)C(=C)C (stereo not given)
not listed: [10]
inactive: all other assays above

CCCCCCCCCCCCI
not listed: [4] | [7]
inactive: all other assays above

CCCCCCCCCCCl
not listed: [9] | [10]
inactive: all other assays above

CC(C)=CCC/C(C)=C/C(=O)O
not listed: [3]
inactive: all other assays above

CC1=CCC2C(C1)C2(C)C (stereo not given)
not listed: [2] | [9]
inactive: all other assays above

C=C(C)C(=O)NCCCN(C)C
not listed: [4] | [5] | [8]
inactive: all other assays above

CCCCCCCCCCCCCCC
not listed: [10]
inactive: all other assays above

CCCCCCOC(=O)c1ccccc1O
not listed: [4] | [10]
inactive: all other assays above

O=S(=O)(c1cccc2cnccc12)N1CCCNCC1
not listed: [3]
inactive: all other assays above

COc1cccc(Br)c1
not listed: [3] | [10]
inactive: all other assays above

CC1(C)OC(=O)Nc2ccc(Br)cc21
not listed: [9] | [10]
inactive: all other assays above

CCCCCCCCCCCCCCCCCCOCC(O)CO (stereo not given)
not listed: [3] | [10]
inactive: all other assays above

NC(N)=NS(=O)(=O)c1ccc(N)cc1
not listed: [5] | [9] | [10]
inactive: all other assays above

COc1cccc(OC)c1
not listed: [9] | [10]
inactive: all other assays above

CC(C)c1cccc(O)c1
not listed: [3]
inactive: all other assays above

CNc1ncnc2nc[nH]c12
not listed: [10]
inactive: all other assays above

Cc1ccccc1C(=O)O
not listed: [3]
inactive: all other assays above

CCCC(C)CO (stereo not given)
not listed: [2] | [9]
inactive: all other assays above

COC(=O)c1ccc(C(=O)OC)c(C(=O)OC)c1
not listed: [3]
inactive: all other assays above

CC(C)(C)C(=O)/C=C/c1ccc(Cl)cc1
not listed: [10]
inactive: all other assays above

C=C(C)C1CC=C(C)C(O)C1 (stereo not given)
not listed: [2] | [9]
inactive: all other assays above

N[C@@H](CS)C(=O)O
not listed: [5] | [10]
inactive: all other assays above

CO
not listed: [10]
inactive: all other assays above
